Laboratory results from paper PMC11006913.

Biological target: HOXB6 (Homo sapiens, UniProt P17509 132-218, K202E)
Assay: PBM; 200 nM protein, PBS
Settings: dsDNA, one strand shown

HOXB6 (Homo sapiens, UniProt P17509 132-218, K202E), sequence (P17509 132-218 K202E): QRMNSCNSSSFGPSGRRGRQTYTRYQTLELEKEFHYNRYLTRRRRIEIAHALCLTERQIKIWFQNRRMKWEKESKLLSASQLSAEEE

Sequence | binding signal
AAAAAAAT | 9.72 upbm affinity estimate (log intensity, higher = more binding, comparable within an allelic series)
ATTTCATA | 9.65 upbm affinity estimate (log intensity, higher = more binding, comparable within an allelic series)
ATCACATG | 9.52 upbm affinity estimate (log intensity, higher = more binding, comparable within an allelic series)
CGGCGCGC | 9.13 upbm affinity estimate (log intensity, higher = more binding, comparable within an allelic series)
CAACATAA | 9.7 upbm affinity estimate (log intensity, higher = more binding, comparable within an allelic series)
CGCGTGCC | 9.06 upbm affinity estimate (log intensity, higher = more binding, comparable within an allelic series)
AATAGTTC | 9.51 upbm affinity estimate (log intensity, higher = more binding, comparable within an allelic series)
AGGGAGGA | 9.04 upbm affinity estimate (log intensity, higher = more binding, comparable within an allelic series)
AGCCTAGG | 9.04 upbm affinity estimate (log intensity, higher = more binding, comparable within an allelic series)
CCCTGGGA | 8.98 upbm affinity estimate (log intensity, higher = more binding, comparable within an allelic series)
TAATGGAA | 9.72 upbm affinity estimate (log intensity, higher = more binding, comparable within an allelic series)
AATGTTGT | 9.62 upbm affinity estimate (log intensity, higher = more binding, comparable within an allelic series)
GGGCCCCA | 8.9 upbm affinity estimate (log intensity, higher = more binding, comparable within an allelic series)
CGTTGCCC | 9.13 upbm affinity estimate (log intensity, higher = more binding, comparable within an allelic series)
AGTCCTCC | 9.17 upbm affinity estimate (log intensity, higher = more binding, comparable within an allelic series)
AGGCGGAC | 9.08 upbm affinity estimate (log intensity, higher = more binding, comparable within an allelic series)
GGTTTTTA | 9.65 upbm affinity estimate (log intensity, higher = more binding, comparable within an allelic series)

Sequence | binding signal
CCTCGGAC | 9.1 upbm affinity estimate (log intensity, higher = more binding, comparable within an allelic series)
CCCTCCGA | 9.02 upbm affinity estimate (log intensity, higher = more binding, comparable within an allelic series)
CAAAATGG | 9.63 upbm affinity estimate (log intensity, higher = more binding, comparable within an allelic series)
AATACCAA | 9.59 upbm affinity estimate (log intensity, higher = more binding, comparable within an allelic series)
AATGATTG | 9.68 upbm affinity estimate (log intensity, higher = more binding, comparable within an allelic series)
AGTTATTG | 9.58 upbm affinity estimate (log intensity, higher = more binding, comparable within an allelic series)
AGCGAGGG | 9.04 upbm affinity estimate (log intensity, higher = more binding, comparable within an allelic series)
CCCGGTAG | 9.07 upbm affinity estimate (log intensity, higher = more binding, comparable within an allelic series)
GAGGGGCA | 9.15 upbm affinity estimate (log intensity, higher = more binding, comparable within an allelic series)
CCGGGGCA | 8.98 upbm affinity estimate (log intensity, higher = more binding, comparable within an allelic series)
GCCCCGCA | 9.01 upbm affinity estimate (log intensity, higher = more binding, comparable within an allelic series)
GGTATTAC | 9.66 upbm affinity estimate (log intensity, higher = more binding, comparable within an allelic series)
CGGTAGGC | 9.06 upbm affinity estimate (log intensity, higher = more binding, comparable within an allelic series)
CCAATTTC | 9.48 upbm affinity estimate (log intensity, higher = more binding, comparable within an allelic series)
TGACTTAA | 9.69 upbm affinity estimate (log intensity, higher = more binding, comparable within an allelic series)
ACGCCGCG | 9.12 upbm affinity estimate (log intensity, higher = more binding, comparable within an allelic series)
CCGACTCC | 9.11 upbm affinity estimate (log intensity, higher = more binding, comparable within an allelic series)

Biological target: ALX4 (Homo sapiens, UniProt Q9H161 200-286, Q225E)
Assay: PBM; 200 nM protein, PBS
Settings: dsDNA, one strand shown

ALX4, sequence (Q9H161 200-286 Q225E): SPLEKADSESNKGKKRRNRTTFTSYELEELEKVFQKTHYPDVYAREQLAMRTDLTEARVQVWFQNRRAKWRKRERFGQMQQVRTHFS

Sequence | binding signal
AATAAATA | 11 upbm affinity estimate (log intensity, higher = more binding, comparable within an allelic series)
AATAAAAG | 10.4 upbm affinity estimate (log intensity, higher = more binding, comparable within an allelic series)
AATAAATC | 10.8 upbm affinity estimate (log intensity, higher = more binding, comparable within an allelic series)

Biological target: T1, SIX6 (Homo sapiens, UniProt O95475 114-200, T165G)
T1 sequence: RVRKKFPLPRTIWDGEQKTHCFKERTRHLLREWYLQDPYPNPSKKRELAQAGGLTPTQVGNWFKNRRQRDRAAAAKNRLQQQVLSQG
Assay: PBM; 200 nM protein, PBS
Settings: dsDNA, one strand shown

Sequence | binding signal
TCATATCA | 11.2 upbm affinity estimate (log intensity, higher = more binding, comparable within an allelic series)
AAGACACC | 10.6 upbm affinity estimate (log intensity, higher = more binding, comparable within an allelic series)
GACACCCC | 10.6 upbm affinity estimate (log intensity, higher = more binding, comparable within an allelic series)

Biological target: HOXB6 (Homo sapiens, UniProt P17509 132-218)
Assay: PBM; 200 nM protein, PBS
Settings: dsDNA, one strand shown

HOXB6 (Homo sapiens, UniProt P17509 132-218), sequence (P17509 132-218): as the sequence (P17509 132-218 K202E) above, with E71K counted along it

Sequence | binding signal
AAAAAAAT | 10.2 upbm affinity estimate (log intensity, higher = more binding, comparable within an allelic series)
ATTTCATA | 10.2 upbm affinity estimate (log intensity, higher = more binding, comparable within an allelic series)
ATCACATG | 9.98 upbm affinity estimate (log intensity, higher = more binding, comparable within an allelic series)
CGGCGCGC | 9.19 upbm affinity estimate (log intensity, higher = more binding, comparable within an allelic series)
CAACATAA | 10.4 upbm affinity estimate (log intensity, higher = more binding, comparable within an allelic series)
CGCGTGCC | 9.06 upbm affinity estimate (log intensity, higher = more binding, comparable within an allelic series)
AATAGTTC | 10.1 upbm affinity estimate (log intensity, higher = more binding, comparable within an allelic series)
AGGGAGGA | 9.03 upbm affinity estimate (log intensity, higher = more binding, comparable within an allelic series)
AGCCTAGG | 9.03 upbm affinity estimate (log intensity, higher = more binding, comparable within an allelic series)
CCCTGGGA | 8.98 upbm affinity estimate (log intensity, higher = more binding, comparable within an allelic series)
TAATGGAA | 10.8 upbm affinity estimate (log intensity, higher = more binding, comparable within an allelic series)
AATGTTGT | 10.2 upbm affinity estimate (log intensity, higher = more binding, comparable within an allelic series)
GGGCCCCA | 8.9 upbm affinity estimate (log intensity, higher = more binding, comparable within an allelic series)
CGTTGCCC | 9.12 upbm affinity estimate (log intensity, higher = more binding, comparable within an allelic series)
AGTCCTCC | 9.06 upbm affinity estimate (log intensity, higher = more binding, comparable within an allelic series)
AGGCGGAC | 9.04 upbm affinity estimate (log intensity, higher = more binding, comparable within an allelic series)
GGTTTTTA | 10.3 upbm affinity estimate (log intensity, higher = more binding, comparable within an allelic series)

Sequence | binding signal
CCTCGGAC | 8.96 upbm affinity estimate (log intensity, higher = more binding, comparable within an allelic series)
CCCTCCGA | 8.91 upbm affinity estimate (log intensity, higher = more binding, comparable within an allelic series)
CAAAATGG | 10.4 upbm affinity estimate (log intensity, higher = more binding, comparable within an allelic series)
AATACCAA | 10.2 upbm affinity estimate (log intensity, higher = more binding, comparable within an allelic series)
AATGATTG | 10.7 upbm affinity estimate (log intensity, higher = more binding, comparable within an allelic series)
AGTTATTG | 10.6 upbm affinity estimate (log intensity, higher = more binding, comparable within an allelic series)
AGCGAGGG | 8.99 upbm affinity estimate (log intensity, higher = more binding, comparable within an allelic series)
CCCGGTAG | 9.12 upbm affinity estimate (log intensity, higher = more binding, comparable within an allelic series)
GAGGGGCA | 9.24 upbm affinity estimate (log intensity, higher = more binding, comparable within an allelic series)
CCGGGGCA | 8.98 upbm affinity estimate (log intensity, higher = more binding, comparable within an allelic series)
GCCCCGCA | 9.08 upbm affinity estimate (log intensity, higher = more binding, comparable within an allelic series)
GGTATTAC | 10.2 upbm affinity estimate (log intensity, higher = more binding, comparable within an allelic series)
CGGTAGGC | 8.98 upbm affinity estimate (log intensity, higher = more binding, comparable within an allelic series)
CCAATTTC | 10.1 upbm affinity estimate (log intensity, higher = more binding, comparable within an allelic series)
TGACTTAA | 10.5 upbm affinity estimate (log intensity, higher = more binding, comparable within an allelic series)
ACGCCGCG | 9.15 upbm affinity estimate (log intensity, higher = more binding, comparable within an allelic series)
CCGACTCC | 9.01 upbm affinity estimate (log intensity, higher = more binding, comparable within an allelic series)
